# Tests used:
# Details in all cases: Compound Concentration (nM):1000
# [1] = system: PDGFRB
# [2] = system: PDPK1
# [3] = system: T1, PFCDPK1(P.falciparum)
# T1 construct: gene CDPK1
# [4] = system: T2, PFPK5(P.falciparum)
# T2 construct: gene MAL13P1.279
# [5] = system: T3, PFTAIRE2
# T3 construct: gene CDK15
# [6] = system: T4, PFTK1
# T4 construct: gene CDK14
# [7] = system: PHKG1
# [8] = system: PHKG2
# [9] = system: PIK3C2B
# [10] = system: PIK3C2G
# [11] = system: PIK3CA(C420R)
# [12] = system: PIK3CA(E542K)
# [13] = system: PIK3CA(E545A)
# [14] = system: PIK3CA(E545K)
# [15] = system: PIK3CA(H1047L)
# [16] = system: PIK3CA(H1047Y)
# [17] = system: PIK3CA(I800L)
# [18] = system: PIK3CA(M1043I)
# [19] = system: PIK3CA(Q546K)
# [20] = system: PIK3CA
# 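Also: KINOMEscan scanMAX binding as percent activity remaining versus control; lower means stronger binding.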
Structure (SMILES),Percent Control [1],Percent Control [2],Percent Control [3],Percent Control [4],Percent Control [5],Percent Control [6],Percent Control [7],Percent Control [8],Percent Control [9],Percent Control [10],Percent Control [11],Percent Control [12],Percent Control [13],Percent Control [14],Percent Control [15],Percent Control [16],Percent Control [17],Percent Control [18],Percent Control [19],Percent Control [20]
COc1cc(C)c(N(C)C(=O)CN(C)C)cc1Nc1nc(Nc2cccc(F)c2C(N)=O)c2cc[nH]c2n1 [GSK2219385],100%,97%,100%,76%,79%,100%,100%,83%,100%,92%,84%,100%,97%,100%,100%,67%,100%,100%,100%,100%
COc1cc(C=NNc2ncnc3c2cnn3-c2ccccc2)ccc1O [GW513184X],40%,100%,100%,100%,100%,91%,100%,100%,71%,100%,78%,100%,76%,100%,100%,62%,100%,59%,100%,78%
COc1cc2ncn(-c3cc(O[C@H](C)c4ccccc4Cl)c(C(N)=O)s3)c2cc1OC [GSK237701A],12%,90%,75%,57%,60%,100%,100%,79%,12%,78%,65%,44%,62%,51%,53%,56%,49%,52%,58%,54%
CCc1ccc(Oc2nccc(-c3c(-c4ccc(F)cc4)ncn3C3CCNCC3)n2)cc1 [SB-242719],81%,86%,66%,87%,93%,86%,90%,72%,100%,93%,81%,98%,87%,92%,63%,81%,91%,100%,90%,92%
CCS(=O)(=O)c1ccc(OC)c(Nc2ncc(-c3cccc(OC)c3)o2)c1 [GW580509X],9.7%,100%,7.8%,100%,100%,100%,100%,100%,100%,97%,100%,100%,100%,100%,100%,98%,100%,100%,100%,100%
Cl.O=C(Nc1ccc(Oc2ccc3[nH]c(NC(=O)c4ccco4)nc3c2)cc1)Nc1cc(C(F)(F)F)ccc1F [GW683134A],0.3%,67%,84%,100%,87%,100%,100%,95%,100%,83%,100%,99%,100%,100%,78%,100%,100%,100%,100%,100%
COc1cc(/C=N/Nc2ncnc3[nH]ncc23)ccc1O [GW578748X],38%,83%,18%,100%,96%,100%,100%,88%,72%,51%,97%,63%,82%,59%,18%,84%,51%,43%,62%,82%
NS(=O)(=O)c1ccc(N/N=C2\C(=O)Nc3ccc(Cl)cc32)cc1 [GW280670X],29%,100%,81%,100%,100%,100%,100%,100%,100%,88%,100%,100%,100%,100%,100%,100%,100%,100%,100%,100%
O=C(Nc1n[nH]c2nc(-c3ccc(O)cc3)c(Br)cc12)C1CC1 [SB-725317],3.4%,100%,32%,100%,92%,84%,100%,100%,100%,100%,92%,100%,100%,100%,100%,93%,100%,100%,100%,100%
COC(=O)Nc1nc2ccc(Oc3ccc(NC(=O)Nc4cc(C(F)(F)F)ccc4F)cc3)cc2s1.Cl [GW693917A],0.1%,95%,77%,77%,27%,56%,100%,90%,100%,87%,95%,96%,100%,83%,91%,84%,82%,100%,94%,100%
COc1cc(N2CCN(C(C)C)CC2)ccc1Nc1nc(Nc2ccc(F)cc2C(=O)NC[C@@H](O)CO)c2cc[nH]c2n1 [GSK1392956A],100%,91%,94%,74%,100%,100%,29%,39%,100%,96%,99%,100%,100%,95%,100%,83%,97%,97%,100%,100%
CCn1c(-c2nonc2N)nc2c(C#CC(C)(C)O)nc(OCCNC)cc21.Cl [GSK949675],100%,79%,100%,100%,100%,100%,100%,100%,82%,100%,100%,100%,88%,100%,100%,77%,100%,100%,100%,75%
CC1=C(C(=O)Nc2ccc3[nH]ncc3c2)C(c2ccc(Cl)c(Cl)c2)CC(=O)N1 (stereo not shown) [GSK299115A],99%,100%,87%,71%,66%,49%,100%,84%,84%,77%,90%,73%,90%,73%,97%,76%,78%,68%,83%,82%
O=C1Nc2ccc(C(=O)c3ccco3)cc2C1=Cc1cc(Cl)c(O)c(Cl)c1 [GW406108X],88%,97%,9.5%,93%,100%,89%,100%,70%,12%,39%,76%,76%,83%,72%,41%,79%,34%,93%,77%,91%
COc1cccc(-n2ncc3c(N/N=C/c4ccncc4)ncnc32)c1 [GW784752X],60%,92%,33%,100%,74%,95%,37%,93%,100%,98%,100%,100%,100%,92%,100%,100%,96%,100%,100%,100%
COc1ccc(COc2ccc(Cc3cnc(N)nc3N)cc2OC)cc1 [GW632580X],92%,100%,70%,71%,80%,74%,100%,96%,86%,100%,100%,96%,100%,91%,75%,100%,93%,100%,100%,76%
NS(=O)(=O)c1ccc(Nc2ncc(-c3ccccc3)o2)cc1 [GW572399X],3.4%,100%,27%,100%,98%,100%,100%,100%,100%,100%,100%,100%,100%,100%,93%,100%,100%,93%,100%,100%
Cc1cc(O)cc(C)c1/C=C/c1cncc(C(N)=O)c1 [GW435821X],0.5%,96%,75%,100%,100%,100%,100%,100%,97%,85%,100%,100%,100%,100%,100%,100%,100%,88%,100%,96%
CN(C)CCNC(=O)Nc1ccc(N(C)c2ccnc(Nc3ccc(CS(C)(=O)=O)cc3)n2)cc1.Cl [GW830900A],0%,83%,83%,100%,90%,100%,92%,100%,100%,95%,100%,84%,100%,80%,100%,98%,86%,92%,87%,92%
Cl.O=S1CCN(Cc2ccc(-c3ccc4ncnc(Nc5ccc(OCc6ccccc6)c(F)c5)c4c3)o2)CC1 [GW576924A],100%,100%,83%,100%,100%,100%,100%,100%,100%,78%,100%,100%,100%,100%,100%,100%,100%,88%,100%,100%

# — PMC7826789 (International Journal of Molecular Sciences, 2021)
